# Calls of active or inactive are those of the source. Calls come from the whole dose curve; as a rule, active = well fitted cell-killing curve with a large enough effect in the repeat runs; inconclusive = weak or mixed curves, or effect the other way; inactive = flat fitted curve, though single readings scatter.
# Test: qHTS assay to identify small molecule HDAC inhibitors - cell viability counter screen (AID 1259365); note: nearly all actives have a fitted effect of over 50% in size
# Details: HCT-116 viability, CellTiter-Glo ATP luminescence, 2 h; series mostly up to 92.4 µM
# Source text: U.S. Tox21 Program National Center for Advancing Translational Sciences [NCATS] NIH Chemical Genomics Center [NCGC] U.S. Environmental Protection Agency [EPA] National Institutes of Environmental Health Sciences [NIEHS] National Toxicology Program [NTP] U.S. Food and Drug Administration [FDA] Tox21 Assay Overview: Histone deacetylases (HDACs) are a group of epigenetic enzymes that regulate gene expression by histone deacetylation. HDACs are capable of introducing epigenetic modifications and such aberrations contribute to the onset and progression of several human diseases, thus making HDACs a popular therapeutic target. For identifying endogenous class I/II HDAC inhibitors a homogenous, luminogenic HDAC I/II cell based assay was used to measure the relative activity of class I and II HDACs from cells. Wild type HCT-116 cells were used to screen Tox21 compound libraries for identifying class I/II HDAC inhibitors.
# Tox21 Assay Protocol Summary: HCT-116 cells were dispensed at 1,500 per well in 5uL of culture medium into white solid bottom 1536-well plates (Greiner Bio-One, Monroe, NC) using a Multidrop Combi (Thermo Scientific, Waltham, MA) dispenser. The assay plates were incubated at 37 C and 5% CO2 for an overnight, and then 23nL of compounds dissolved in DMSO and positive control were transferred using a Pintool station (Wako, San Diego, CA). The assay plates were incubated at 37C and 5% CO2 for 2hr. After compound treatment, 4uL of CellTiter-Glo reagent (Promega Corporation, Madison, WI) was added to each well of the assay plates using Flying Reagent Dispenser (FRD, Aurora Discovery, San Diego, CA) and incubated the assay plates at room temperature for 30min. The luminescence signal was quantified using a ViewLux plate reader (Perkin Elmer, Shelton, CT).
row,SMILES,outcome
1,Cc1occc1S,inactive
2,Cc1ccc(C(=O)C(C)CN2CCCCC2)cc1 (stereo not given),inactive
3,O=C(Cl)c1ccc([N+](=O)[O-])cc1,inactive
4,CCCCCCCCCCCCCCCC(=O)OC/C=C(C)/C=C/C=C(C)/C=C/C1=C(C)CCCC1(C)C,inactive
5,CCCCCC(CO)CCC (stereo not given),inactive
6,CC(CN)CCCN (stereo not given),inactive
7,COC(Cc1ccccc1)OC,inactive
8,Cc1cc(C)c(S(=O)(=O)O)cc1N=Nc1cc(S(=O)(=O)O)c2ccccc2c1O,inactive
9,N#CCCNCCC#N,inactive
10,Oc1ccc(Cc2ccccc2)cc1,inactive
11,NCCCN(CCO)CCO,inactive
12,O=C(O)Cc1cc(I)c(Oc2ccc(O)c(I)c2)c(I)c1,inactive
13,Cc1cccc(C(C)(C)C)c1O,inactive
14,CC(C)NCC(O)COc1ccc(CC(N)=O)cc1 (stereo not given),inactive
15,Cc1cc(O)ccc1N,inactive
16,Cc1ccc(C(N)=O)cc1N,inactive
17,Nc1ccc(C(=O)N2CC3CC(CN(Cc4ccccc4)C3)C2)cc1,inactive
18,O=S1(=O)c2cccc3cccc(c23)N1CCCN1CCN(c2ccc(F)cc2)CC1,inactive
19,CCCCOC(=O)c1ccccc1C(=O)OCC(CC)CCCC (stereo not given),inactive
20,CC(C)(C)c1ccc(S)cc1,inactive

row,SMILES,outcome
1,N[C@H]1C(O)O[C@H](CO)[C@H](O)[C@@H]1O (stereo not given in full),inactive
2,CC(C(=O)O)c1ccc(-c2ccccc2)c(F)c1 (stereo not given),inactive
3,CCOC(=O)C1=NN(c2ccccc2)C(=O)C1,inactive
4,CC(=O)CC(=O)c1ccccc1,inactive
5,C=Cc1c(C)c2cc3[nH]c(cc4nc(cc5nc(cc1[nH]2)C(C)=C5CCC(=O)O)C(CCC(=O)O)=C4C)c(C)c3C=C,inactive
6,CCCCCCCC/C=C\CCCCCCCC(N)=O,inactive
7,O=C(O)c1cccc(N(Cc2cccnc2)c2ccc(OC(F)F)c(OC(F)F)c2)c1,inactive
8,CC(=O)O[C@H]1C[C@@H]2CC[C@@H]3[C@H](CC[C@@]4(C)[C@H]3C[C@H]([N+]3(C)CCCCC3)[C@@H]4OC(C)=O)[C@@]2(C)C[C@@H]1N1CCCCC1,inactive
9,Oc1ccc(Sc2ccc(O)cc2)cc1,inactive
10,CC(=O)O[C@@H]1C(=O)O[C@@H]2[C@H]1OC(=O)[C@@H]2OC(C)=O,inactive
11,Cc1cccc(Oc2ccccc2)c1,inactive
12,CCCCOCCOCCOCCOCCO,inactive
13,CCC(=O)OC(C)(C)C1CC=C(C)CC1 (stereo not given),inactive
14,CCOc1ccc(NC(=O)CC(C)=O)cc1,inactive
15,CN(C)CCCOc1nn(Cc2ccccc2)c2ccccc12,inactive
16,Cn1sccc1=O,inactive
17,CC(C(=O)O)c1ccc(C(=O)c2ccccc2)s1 (stereo not given),inactive
18,CNCC[C@@H](Oc1ccccc1C)c1ccccc1,inactive
19,O=C(O)/C=C/c1cnc[nH]1,inactive
20,O=S(=O)(O)c1ccc(O)c2ncccc12,inactive
